Experimental data: the supplement of paper PMC9694430

test system: LOC_OS01G13800-cb001; assay: thermal shift delta Tm vs DMSO control; higher = stronger stabilization (binding); details: 12.5 µM; protein concentration 2 µM
Method in brief: (§1)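 The melting temperature shift given here is a triplicate mean, measured against protein that received only DMSO. Melting temperatures came from Boltzmann fits of differential scanning fluorimetry data on E. coli-expressed, purified rice kinase domain constructs. Each 19.5 μl well contained 2 μM kinase, 100 mM potassium phosphate pH 7.5, 150 mM NaCl, 10% glycerol, 5 × SYPRO Orange and compound in DMSO. Plates were scanned from 25°C to 95°C at 0.05°C/s.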

Compared with `COCCNCc1ccc(-c2cc3nccc(Oc4ccc(NC(=O)C5(C(=O)Nc6ccc(F)cc6)CC5)cc4F)c3s2)nc1` [Sitravatinib (MGCD516)], `COc1cc2c(Oc3ccc(NC(=O)C4(C(=O)Nc5ccc(F)cc5)CC4)cc3F)ccnc2cc1OCCCN1CCOCC1` is lower in “thermal shift delta Tm” value: -0.17 °C for the first, -0.35 °C for the second.

First: COCC(=O)NC/C=C/c1ccc2ncnc(Nc3ccc(Oc4ccc(C)nc4)c(C)c3)c2c1
Second: COc1cc2c(Nc3ccc(NC(=O)c4ccccc4)cc3)ncnc2cc1OCCCN1CCOCC1
The “thermal shift delta Tm” value of the first is lower: 0.2 °C for the first, 0.65 °C for the second.

Compared with `O=C(NOC[C@H](O)CO)c1ccc(F)c(F)c1Nc1ccc(I)cc1F`, `O=C(NOCCO)c1ccc2cncn2c1Nc1ccc(I)cc1F` is higher in “thermal shift delta Tm” value: 0.45 °C for the first, 1.55 °C for the second.

Going from `Cc1cc(Nc2cc(N3CCN(C)CC3)nc(/C=C/c3ccccc3)n2)n[nH]1` to `Cc1nc(Nc2ncc(C(=O)Nc3c(C)cccc3Cl)s2)cc(N2CCN(CCO)CC2)n1` [Dasatinib], the “thermal shift delta Tm” value rises from -0.23 °C to 0.61 °C.

Going from `Nc1nc(N)c2nc(-c3cccc(O)c3)c(-c3cccc(O)c3)nc2n1` to `CC(C)(C)c1nc(-c2ccc(NC(=O)Nc3cccc(C(F)(F)F)c3)c3ccccc23)c2c(N)nccn12` [kira6], the “thermal shift delta Tm” value rises from 0.77 °C to 1.09 °C.

First: O=C(c1ccc(Nc2nccc(-c3cc4ccccc4s3)n2)cc1)N1CCC(N2CCCC2)CC1 [IKK-16 (IKK Inhibitor VII)]
Second: O=C(Nc1ccccc1C(=O)NC1CCCCNC1=O)c1cc2ccccc2s1 (centres undefined)
The “thermal shift delta Tm” value of the first is lower: -0.34 °C for the first, 0.44 °C for the second.

Going from `CC(C)CC(=O)Nc1n[nH]c2c1CN(C(=O)C1CCN(C)CC1)C2(C)C` to `Cc1nc(NC(=O)N2CCC[C@H]2C(N)=O)sc1-c1ccnc(C(C)(C)C(F)(F)F)c1` [Alpelisib (BYL719)], the “thermal shift delta Tm” value falls from 0.44 °C to -0.51 °C.

First: OCCn1cc(-c2cnc3nnn(Cc4ccc5ncccc5c4)c3n2)cn1
Second: CNC(=O)c1ccc(-c2cnc3ncc(Cc4ccc5ncccc5c4)n3n2)cc1F
The “thermal shift delta Tm” value of the first is lower: -0.25 °C for the first, -0.08 °C for the second.

Going from `COc1ccc(-c2ccc3ncc4c(c3c2)n(-c2ccc(N3CCNCC3)c(C(F)(F)F)c2)c(=O)n4C)cn1` to `CN1CCN(c2ccc3nc(-c4c(N)c5c(F)cccc5[nH]c4=O)[nH]c3c2)CC1` [Dovitinib (TKI258) Lactate], the “thermal shift delta Tm” value rises from 0.05 °C to 1.06 °C.

Compared with `FC(F)(F)c1ccc(CNc2ccc(Cc3c[nH]c4ncc(Cl)cc34)cn2)cn1` [Pexidartinib (PLX3397)], `O=C(NCCO)c1cccc(-c2cc(Nc3ccc(OC(F)(F)F)cc3)ncn2)c1` is lower in “thermal shift delta Tm” value: 0.85 °C for the first, 0.62 °C for the second.

Going from `C[C@@H](Nc1cc(F)cc(F)c1)c1cc(C(=O)N(C)C)cc2c(=O)cc(N3CCOCC3)oc12` to `Fc1ccc2[nH]ccc2c1-c1nc(N2CCOCC2)c2sc(CN3CCN(CC4CC4)CC3)cc2n1`, the “thermal shift delta Tm” value falls from 0.04 °C to -0.36 °C.

Compared with `C[C@@H]1COCCN1c1cc(=O)n2c(n1)N(Cc1cncc(Cl)c1)[C@H](C(F)(F)F)CC2`, `CNc1nc(-c2ccc3c(N)n[nH]c3c2)cc(N2C[C@@H](C(=O)NC3CCCCC3)CC[C@H]2C)n1` is lower in “thermal shift delta Tm” value: 1.15 °C for the first, 0.25 °C for the second.

Compared with `COc1cc(N2CCC(N(C)C)CC2)ccc1Nc1ncc(Cl)c(Nc2ccccc2P(C)(C)=O)n1`, `Cc1cc(NC(=O)c2cccc(NC(=O)/C=C/CN(C)C)c2)ccc1Nc1nccc(-c2cccnc2)n1` is higher in “thermal shift delta Tm” value: -0.94 °C for the first, 0.46 °C for the second.

Going from `N#C/C(=C(/N)Sc1ccc(N)cc1)c1ccccc1C(F)(F)F` to `NCC(=O)Nc1ccc(-n2nc(C(F)(F)F)cc2-c2ccc3c(ccc4ccccc43)c2)cc1`, the “thermal shift delta Tm” value falls from 0.3 °C to -0.76 °C.

First: Cc1c(C(=O)N2CCOc3ccc(-c4ccc(N)nc4)cc3C2)ccc(S(C)(=O)=O)c1F
Second: NC(=O)Nc1cc(-c2cccc(F)c2)sc1C(=O)N[C@H]1CCCNC1
The “thermal shift delta Tm” value of the first is lower: 0.06 °C for the first, 0.24 °C for the second.

First: CCOc1cc2ncc(C#N)c(Nc3ccc(F)c(Cl)c3)c2cc1NC(=O)/C=C/CN(C)C [Pelitinib (EKB-569)]
Second: CCOc1cn(-c2ccc(F)cc2C)nc1C(=O)Nc1ccc(Oc2ccnc3cc(OC)c(OC)cc23)c(F)c1
The “thermal shift delta Tm” value of the first is higher: 0.55 °C for the first, -0.07 °C for the second.

Compared with `Oc1ccc(Nc2nc(-c3ccc(Cl)cc3)cs2)cc1`, `N#Cc1ccc2ncnc(NCCc3ccccc3)c2c1` [Senexin A] is lower in “thermal shift delta Tm” value: 0.46 °C for the first, 0.25 °C for the second.

Compared with `CC(C)c1c2cc(-c3ccnc(NC4CCC(NC5CCOCC5)CC4)n3)ccc2nn1C` (centres undefined), `COc1cccc2cc(-c3nc([C@H]4CC[C@H](C(=O)O)CC4)n4ncnc(N)c34)[nH]c12` is higher in “thermal shift delta Tm” value: -0.3 °C for the first, -0.29 °C for the second.

In the case of `N#Cc1cnc(Nc2cc(NC[C@H]3CNCCO3)c(C(F)(F)F)cn2)cn1`, the “thermal shift delta Tm” value is reported as -0.18 °C.

test system: LOC_OS01G14860-cb001; assay: as above; details: 12.5 µM; protein concentration 2 µM
Method in brief: as §1

Going from `COCCNCc1ccc(-c2cc3nccc(Oc4ccc(NC(=O)C5(C(=O)Nc6ccc(F)cc6)CC5)cc4F)c3s2)nc1` [Sitravatinib (MGCD516)] to `COc1cc2c(Oc3ccc(NC(=O)C4(C(=O)Nc5ccc(F)cc5)CC4)cc3F)ccnc2cc1OCCCN1CCOCC1`, the “thermal shift delta Tm” value falls from 3.69 °C to 1.69 °C.

First: COCC(=O)NC/C=C/c1ccc2ncnc(Nc3ccc(Oc4ccc(C)nc4)c(C)c3)c2c1
Second: COc1cc2c(Nc3ccc(NC(=O)c4ccccc4)cc3)ncnc2cc1OCCCN1CCOCC1
The “thermal shift delta Tm” value of the first is lower: 0.11 °C for the first, 0.52 °C for the second.

First: O=C(NOC[C@H](O)CO)c1ccc(F)c(F)c1Nc1ccc(I)cc1F
Second: O=C(NOCCO)c1ccc2cncn2c1Nc1ccc(I)cc1F
The “thermal shift delta Tm” value of the first is lower: 0.5 °C for the first, 3.41 °C for the second.

Going from `Cc1cc(Nc2cc(N3CCN(C)CC3)nc(/C=C/c3ccccc3)n2)n[nH]1` to `Cc1nc(Nc2ncc(C(=O)Nc3c(C)cccc3Cl)s2)cc(N2CCN(CCO)CC2)n1` [Dasatinib], the “thermal shift delta Tm” value falls from 2.99 °C to 0.27 °C.

First: Nc1nc(N)c2nc(-c3cccc(O)c3)c(-c3cccc(O)c3)nc2n1
Second: CC(C)(C)c1nc(-c2ccc(NC(=O)Nc3cccc(C(F)(F)F)c3)c3ccccc23)c2c(N)nccn12 [kira6]
The “thermal shift delta Tm” value of the first is lower: 1 °C for the first, 1.63 °C for the second.

Compared with `O=C(c1ccc(Nc2nccc(-c3cc4ccccc4s3)n2)cc1)N1CCC(N2CCCC2)CC1` [IKK-16 (IKK Inhibitor VII)], `O=C(Nc1ccccc1C(=O)NC1CCCCNC1=O)c1cc2ccccc2s1` (centres undefined) is lower in “thermal shift delta Tm” value: 5.72 °C for the first, 0.04 °C for the second.

First: CC(C)CC(=O)Nc1n[nH]c2c1CN(C(=O)C1CCN(C)CC1)C2(C)C
Second: Cc1nc(NC(=O)N2CCC[C@H]2C(N)=O)sc1-c1ccnc(C(C)(C)C(F)(F)F)c1 [Alpelisib (BYL719)]
The “thermal shift delta Tm” value of the first is higher: 6.4 °C for the first, -0.19 °C for the second.

First: OCCn1cc(-c2cnc3nnn(Cc4ccc5ncccc5c4)c3n2)cn1
Second: CNC(=O)c1ccc(-c2cnc3ncc(Cc4ccc5ncccc5c4)n3n2)cc1F
The “thermal shift delta Tm” value of the first is lower: 0.12 °C for the first, 0.29 °C for the second.

Compared with `COc1ccc(-c2ccc3ncc4c(c3c2)n(-c2ccc(N3CCNCC3)c(C(F)(F)F)c2)c(=O)n4C)cn1`, `CN1CCN(c2ccc3nc(-c4c(N)c5c(F)cccc5[nH]c4=O)[nH]c3c2)CC1` [Dovitinib (TKI258) Lactate] is lower in “thermal shift delta Tm” value: 2.59 °C for the first, 2.06 °C for the second.

Going from `FC(F)(F)c1ccc(CNc2ccc(Cc3c[nH]c4ncc(Cl)cc34)cn2)cn1` [Pexidartinib (PLX3397)] to `O=C(NCCO)c1cccc(-c2cc(Nc3ccc(OC(F)(F)F)cc3)ncn2)c1`, the “thermal shift delta Tm” value rises from 1.22 °C to 1.32 °C.

Going from `C[C@@H](Nc1cc(F)cc(F)c1)c1cc(C(=O)N(C)C)cc2c(=O)cc(N3CCOCC3)oc12` to `Fc1ccc2[nH]ccc2c1-c1nc(N2CCOCC2)c2sc(CN3CCN(CC4CC4)CC3)cc2n1`, the “thermal shift delta Tm” value rises from 0.22 °C to 0.37 °C.

First: C[C@@H]1COCCN1c1cc(=O)n2c(n1)N(Cc1cncc(Cl)c1)[C@H](C(F)(F)F)CC2
Second: CNc1nc(-c2ccc3c(N)n[nH]c3c2)cc(N2C[C@@H](C(=O)NC3CCCCC3)CC[C@H]2C)n1
The “thermal shift delta Tm” value of the first is lower: 0.32 °C for the first, 0.55 °C for the second.

First: COc1cc(N2CCC(N(C)C)CC2)ccc1Nc1ncc(Cl)c(Nc2ccccc2P(C)(C)=O)n1
Second: Cc1cc(NC(=O)c2cccc(NC(=O)/C=C/CN(C)C)c2)ccc1Nc1nccc(-c2cccnc2)n1
The “thermal shift delta Tm” value of the first is lower: 0.31 °C for the first, 1.25 °C for the second.

First: N#C/C(=C(/N)Sc1ccc(N)cc1)c1ccccc1C(F)(F)F
Second: NCC(=O)Nc1ccc(-n2nc(C(F)(F)F)cc2-c2ccc3c(ccc4ccccc43)c2)cc1
The “thermal shift delta Tm” value of the first is higher: 0.5 °C for the first, -0.8 °C for the second.

Going from `Cc1c(C(=O)N2CCOc3ccc(-c4ccc(N)nc4)cc3C2)ccc(S(C)(=O)=O)c1F` to `NC(=O)Nc1cc(-c2cccc(F)c2)sc1C(=O)N[C@H]1CCCNC1`, the “thermal shift delta Tm” value rises from 0.22 °C to 0.9 °C.

Compared with `CCOc1cc2ncc(C#N)c(Nc3ccc(F)c(Cl)c3)c2cc1NC(=O)/C=C/CN(C)C` [Pelitinib (EKB-569)], `CCOc1cn(-c2ccc(F)cc2C)nc1C(=O)Nc1ccc(Oc2ccnc3cc(OC)c(OC)cc23)c(F)c1` is lower in “thermal shift delta Tm” value: 4.99 °C for the first, 0.5 °C for the second.

Compared with `Oc1ccc(Nc2nc(-c3ccc(Cl)cc3)cs2)cc1`, `N#Cc1ccc2ncnc(NCCc3ccccc3)c2c1` [Senexin A] is lower in “thermal shift delta Tm” value: 1.41 °C for the first, 0.78 °C for the second.

Compared with `CC(C)c1c2cc(-c3ccnc(NC4CCC(NC5CCOCC5)CC4)n3)ccc2nn1C` (centres undefined), `COc1cccc2cc(-c3nc([C@H]4CC[C@H](C(=O)O)CC4)n4ncnc(N)c34)[nH]c12` is lower in “thermal shift delta Tm” value: 7.15 °C for the first, 0.44 °C for the second.

`N#Cc1cnc(Nc2cc(NC[C@H]3CNCCO3)c(C(F)(F)F)cn2)cn1` was tested, and the “thermal shift delta Tm” value was 2.93 °C.
